POLK inh: inhibitors of human DNA polymerase kappa; Q9UBT6; purified Pol kappa, fluorescent DNA synthesis assay, 10 min; Potency, µM (top dose mostly 107 µM), most hits filed as inhibitors; actives 0.53% (n = 400,000); AID 588579
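Pol kappa 10 nM + cpd, 15 min RT; start w/ substrate 50 nM final; fluorescence kinetic read, 0 and 10 min. Neg ctrl: buffer, no enzyme.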
POLI inh: inhibitors of human DNA polymerase iota; Q9UNA4; Pol iota fluorescent replication assay, 10 min; Potency, µM (highest dose often 115 µM), most hits filed as inhibitors; actives 1% (n = 390,000); AID 588590
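Fluorescent replication assay read twice, at 0 min and 10 min after adding 50 nM (final) substrate. Enzyme (10 nM) and compounds were first incubated 15 min at room temperature; enzyme-free buffer wells were negative controls.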
Pol beta inh: inhibitors of human DNA polymerase beta | P06746 | Potency, µM (highest dose often 114 µM), most hits filed as inhibitors | actives 1.3% (n = 340,000) | Pol beta primer extension/strand displacement, fluorescence kinetic | AID 485314
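Pol beta (10 nM) was preincubated with compound for 15 min at room temperature. The reaction was then started with 50 nM substrate and read immediately and after a further 10 min at room temperature.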
Pol eta inh: blocks human DNA polymerase eta activity | actives 1.2% (n = 390,000) | Q9Y253 | Potency, µM (highest dose often 114 µM), most hits filed as inhibitors | recombinant Pol eta, fluorescent DNA replication assay
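Pol eta at 10 nM preincubated with compounds 15 min at room temperature; reaction started with fluorescent substrate (50 nM final) and read kinetically at 0 and 10 min.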
L3MBTL1 block: L3MBTL1 (human) inhibition | Q9Y468 | AlphaScreen L3MBTL1–H3K9me1 peptide binding | Potency, µM (doses to about 57.1 µM), hits mostly inhibitors | actives 0.66% (n = 230,000); further: nearly all actives have a fitted effect of over 60% in size
Target sequence (Q9Y468 whole entry, looked up): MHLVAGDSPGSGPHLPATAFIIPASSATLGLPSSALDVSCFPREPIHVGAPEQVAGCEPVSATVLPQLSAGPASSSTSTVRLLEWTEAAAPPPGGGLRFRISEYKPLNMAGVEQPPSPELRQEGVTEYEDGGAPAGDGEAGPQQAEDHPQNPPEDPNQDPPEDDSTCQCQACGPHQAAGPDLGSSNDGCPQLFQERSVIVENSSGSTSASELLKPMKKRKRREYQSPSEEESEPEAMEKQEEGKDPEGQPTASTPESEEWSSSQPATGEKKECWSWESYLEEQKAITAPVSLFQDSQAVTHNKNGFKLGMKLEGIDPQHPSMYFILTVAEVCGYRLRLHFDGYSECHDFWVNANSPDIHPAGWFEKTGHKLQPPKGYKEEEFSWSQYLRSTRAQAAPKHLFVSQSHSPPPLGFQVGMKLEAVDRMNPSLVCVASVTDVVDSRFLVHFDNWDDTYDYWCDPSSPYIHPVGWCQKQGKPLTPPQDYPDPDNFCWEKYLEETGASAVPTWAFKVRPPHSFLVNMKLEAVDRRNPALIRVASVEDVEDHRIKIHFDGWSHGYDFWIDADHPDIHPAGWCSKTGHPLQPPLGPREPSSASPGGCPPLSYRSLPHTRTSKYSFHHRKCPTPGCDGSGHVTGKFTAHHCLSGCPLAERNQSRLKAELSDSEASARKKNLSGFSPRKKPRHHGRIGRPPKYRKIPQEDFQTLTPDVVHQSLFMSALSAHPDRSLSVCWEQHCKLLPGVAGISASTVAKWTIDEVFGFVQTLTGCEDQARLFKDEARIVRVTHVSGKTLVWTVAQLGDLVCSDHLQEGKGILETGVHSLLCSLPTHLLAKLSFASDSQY
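Displacement of a biotinylated histone H3(1-15) peptide monomethylated at Lys9 (75 nM) from L3MBTL1 (50 nM) was measured by AlphaScreen after a 30 min room-temperature compound incubation; cefsulodin titration served as intraplate control.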
WRN helicase inh: inhibitors of human WRN helicase. Potency, µM (series often up to 114 µM), actives largely listed as inhibitors. actives 0.46% (n = 360,000). Q14191. WRN helicase unwinding, fluorescent forked duplex, kinetic. AID 651768; further: nearly all actives have a fitted effect of over 55% in size
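Primary qHTS, 1536-well format. 20 nM WRN + compound, 15 min RT; start with 100 nM forked fluorophore/quencher duplex, 2 mM ATP (final); kinetic read ex 525/em 598 nm.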
Hits are given with their value; – = inactive; ? = inconclusive; · = not tested or not shown; [ ] = another dose, or the depositor's remark. Rows were chosen to be rich in hits. Some 2.5% of all compounds tested hit in one or more screens of this group. The call rests on the fitted dose curve; in most records, active means well fitted curve in the direction sought with a large enough effect; inconclusive means small, poorly fitted or top-dose-only effect, or another doubt; inactive means no such curve, though single readings can be large; an effect the other way counts as inactive or inconclusive.

SMILES | POLK inh | POLI inh | Pol beta inh | Pol eta inh | L3MBTL1 block | WRN helicase inh
N=C1/C(=C\c2ccc(SCc3ccccc3)o2)C(=O)N=C2SC(CC(=O)N3CCOCC3)=NN12 | ? | 10µM | ? | 56.2µM | · | –
CC(=O)c1cc(O)c2ccccc2c1O | – | – | ? | 89.1µM | – | –[11.6 µM]
Cc1cc(N)ccc1S(C)(=O)=O | – | – | – | – | 4.5µM | –
CCn1c(=O)[nH]c2ccccc21 | –[19.4 µM] | · | · | · | · | ·
O=c1cc(C(F)(F)F)nc(-c2ccccc2)[nH]1 | – | – | – | – | – | –
O=C(COC(=O)c1ccccc1NCCO)Nc1cccc(S(=O)(=O)NC2=NCCCCC2)c1 | ? | 39.8µM | · | ? | ? | –[11.6 µM]
CS(=O)(=O)c1ccc(Cl)c(NC(=O)COC(=O)C23CC4CC(CC(C4)C2)C3)c1 | – | – | · | – | – | –
COc1ccc(C2COc3cc(O)ccc3C2)c(OC)c1O (stereo not drawn) | – | 79µM | · | – | · | –
COc1ccc(-c2nnc(SCC(=O)Nc3ccc(C(C)=O)cc3)nc2-c2ccc(OC)cc2)cc1 | – | – | – | – | · | ·
C=CCn1c(SCC(=O)c2ccccc2)nnc1-c1ccc2c(c1)OCO2 | – | ? | 50.1µM | – | · | –
O=C(O)c1ccc(COc2ccccc2/C=C2\NC(=O)N(Cc3ccc(F)cc3)C2=O)cc1 | – | ? | ? | ? | – | –
CC(=O)Nc1ccc(NC(=O)CSc2nnc3c4ccccc4n(C)c3n2)cc1 | – | – | ? | – | – | –
CCN(CC)c1ccc(/C=C/c2ccncc2)cc1 | – | 79.4µM | · | · | · | ·
Cn1cc([N+](=O)[O-])c(C(=O)Nc2ccn(C34CC5CC(CC(C5)C3)C4)n2)n1 | – | – | – | – | – | –
O=C(/C=C/c1ccc(-c2ccccc2)cc1)NCc1cccnc1 | – | ? | 50.1µM | – | –[2.29 µM] | –
CN(C)c1ccc(NC(=O)COC(=O)c2ccc3c(c2)OCO3)cc1 | – | – | · | – | – | ?
CCCCn1c(N)c(N(CCOC)C(=O)c2cccc(S(=O)(=O)N(C)c3ccc(C)cc3)c2)c(=O)[nH]c1=O | – | – | · | – | – | –
COc1ccc(CC(=O)Nc2nc(-c3cccc([N+](=O)[O-])c3)cs2)cc1 | – | ? | – | – | – | –
COc1cccc(CNC(=O)Cc2ccc(NC(=O)C3=C(C)OCCS3)cc2)c1 | ? | ? | 22µM | ? | · | –
CCOc1ccc(NC(=O)CCS(=O)(=O)c2ccc(Br)s2)cc1 | – | – | 28µM | ? | · | ·
Cc1ccccc1NC(=S)NC(=O)/C=C/c1ccco1 | ? | ? | 32µM | 18µM | ? | 79µM
O=C(/C=C/c1ccco1)NC(=S)Nc1cccc(-c2nc3ccccc3s2)c1 | – | ? | · | ? | · | –
Cc1[nH]n(-c2ccccc2)c(=O)c1C(C[N+](=O)[O-])c1ccc(F)cc1 (stereo not drawn) | – | 2.2µM | – | – | – | ?
CN(C)c1ccc(C=c2c3cc(O)ccc3n3c2cc(-c2ccccc2)[n+]3C)cc1 | ? | 50µM | · | ? | · | 18µM
O=c1c(/C=C(\O)c2ccccc2)nc2ccccc2n1-c1ccccc1 | – | – | – | – | · | 56.2µM
O=C(OCc1cc(=O)n2nc(-c3cccs3)sc2n1)c1ccccc1 | – | 79µM | 35µM | 79µM | · | ·
CC1CCC/C(=C\c2ccc(O)cc2)C1=O (stereo not drawn) | – | – | · | – | · | –
COc1ccc(-c2ccc3c(=O)cc(-c4ccsc4)oc3c2)cn1 | – | 22µM | · | ? | – | 50µM
COc1ccc(Nc2c3ccccc3nc3ccccc23)cc1 | – | ? | ? | – | · | ?
CSc1ccccc1C(=O)NC(C)c1ccc(-n2ccnc2)cc1 (stereo not drawn) | – | – | – | – | · | –

Bioassay records deposited in PubChem by National Center for Advancing Translational Sciences (NCATS).
